Test results from ChEMBL document CHEMBL1961873, “Compounds: GSK PKIS; Assays: Nanosyn kinase panel” (2012).

Assays:
[1] = biological target: Protein kinase C gamma type (Homo sapiens) (UniProt P05129); conditions: at 1 µM;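 further: each value is an averaged percent inhibition of the enzyme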
[2] = biological target: T1, Protein kinase C iota type (Homo sapiens) (UniProt P41743); conditions: at 0.1 µM
T1 sequence (whole entry): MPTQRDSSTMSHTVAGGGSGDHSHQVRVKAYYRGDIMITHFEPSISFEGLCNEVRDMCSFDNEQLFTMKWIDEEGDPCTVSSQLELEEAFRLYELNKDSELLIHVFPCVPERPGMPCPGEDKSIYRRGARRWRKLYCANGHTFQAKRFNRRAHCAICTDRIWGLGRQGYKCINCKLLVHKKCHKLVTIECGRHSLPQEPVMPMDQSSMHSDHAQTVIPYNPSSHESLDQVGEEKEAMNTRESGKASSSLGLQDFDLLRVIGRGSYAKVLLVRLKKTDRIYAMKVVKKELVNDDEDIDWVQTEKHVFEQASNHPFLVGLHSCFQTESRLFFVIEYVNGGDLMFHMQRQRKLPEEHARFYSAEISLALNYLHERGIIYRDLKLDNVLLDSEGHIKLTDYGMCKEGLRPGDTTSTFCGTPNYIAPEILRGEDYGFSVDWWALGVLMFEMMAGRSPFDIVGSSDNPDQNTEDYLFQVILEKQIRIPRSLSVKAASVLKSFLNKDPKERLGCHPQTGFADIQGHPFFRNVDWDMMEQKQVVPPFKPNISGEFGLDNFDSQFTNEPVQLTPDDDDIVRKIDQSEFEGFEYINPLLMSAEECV

[3] = biological target: T1, Protein kinase C iota type (Homo sapiens); conditions: at 1 µM
[4] = biological target: Protein kinase C theta type (Homo sapiens) (UniProt Q04759); conditions: at 0.1 µM
[5] = biological target: Protein kinase C theta type (Homo sapiens) (UniProt Q04759); conditions: at 1 µM
[6] = biological target: Protein kinase C beta type (Homo sapiens) (UniProt P05771); conditions: at 0.1 µM
[7] = biological target: Protein kinase C beta type (Homo sapiens) (UniProt P05771); conditions: at 1 µM
[8] = biological target: T2, Serine/threonine-protein kinase D1 (Homo sapiens) (UniProt Q15139); conditions: at 0.1 µM
T2 sequence (whole entry): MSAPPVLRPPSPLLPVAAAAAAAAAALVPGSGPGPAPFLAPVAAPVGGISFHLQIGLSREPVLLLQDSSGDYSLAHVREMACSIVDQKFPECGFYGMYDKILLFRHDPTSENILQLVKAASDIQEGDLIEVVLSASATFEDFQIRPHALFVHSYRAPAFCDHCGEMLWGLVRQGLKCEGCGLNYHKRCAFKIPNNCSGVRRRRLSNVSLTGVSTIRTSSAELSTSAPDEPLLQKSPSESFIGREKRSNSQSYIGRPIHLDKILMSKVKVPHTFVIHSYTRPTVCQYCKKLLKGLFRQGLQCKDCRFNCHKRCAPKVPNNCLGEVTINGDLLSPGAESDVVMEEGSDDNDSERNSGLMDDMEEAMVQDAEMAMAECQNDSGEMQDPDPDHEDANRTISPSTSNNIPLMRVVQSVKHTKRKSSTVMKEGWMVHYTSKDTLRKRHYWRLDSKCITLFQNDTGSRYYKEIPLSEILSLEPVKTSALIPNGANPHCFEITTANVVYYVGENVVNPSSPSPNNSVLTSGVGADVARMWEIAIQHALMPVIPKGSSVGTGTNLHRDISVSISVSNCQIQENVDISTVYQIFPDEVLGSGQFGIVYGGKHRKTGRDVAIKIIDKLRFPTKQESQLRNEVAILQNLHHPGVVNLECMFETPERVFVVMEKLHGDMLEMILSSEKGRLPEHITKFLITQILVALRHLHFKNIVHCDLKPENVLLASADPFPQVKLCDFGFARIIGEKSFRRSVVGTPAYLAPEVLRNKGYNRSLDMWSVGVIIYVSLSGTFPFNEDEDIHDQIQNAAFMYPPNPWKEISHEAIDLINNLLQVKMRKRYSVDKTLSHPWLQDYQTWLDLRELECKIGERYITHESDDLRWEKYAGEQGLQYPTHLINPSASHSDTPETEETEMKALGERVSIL

[9] = biological target: T2, Serine/threonine-protein kinase D1 (Homo sapiens); conditions: at 1 µM
[10] = biological target: T3, Serine/threonine-protein kinase D2 (Homo sapiens) (UniProt Q9BZL6); conditions: at 0.1 µM;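 further: reported percent inhibition values are means, part of the GSK PKIS kinase panel screen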
T3 sequence (whole entry): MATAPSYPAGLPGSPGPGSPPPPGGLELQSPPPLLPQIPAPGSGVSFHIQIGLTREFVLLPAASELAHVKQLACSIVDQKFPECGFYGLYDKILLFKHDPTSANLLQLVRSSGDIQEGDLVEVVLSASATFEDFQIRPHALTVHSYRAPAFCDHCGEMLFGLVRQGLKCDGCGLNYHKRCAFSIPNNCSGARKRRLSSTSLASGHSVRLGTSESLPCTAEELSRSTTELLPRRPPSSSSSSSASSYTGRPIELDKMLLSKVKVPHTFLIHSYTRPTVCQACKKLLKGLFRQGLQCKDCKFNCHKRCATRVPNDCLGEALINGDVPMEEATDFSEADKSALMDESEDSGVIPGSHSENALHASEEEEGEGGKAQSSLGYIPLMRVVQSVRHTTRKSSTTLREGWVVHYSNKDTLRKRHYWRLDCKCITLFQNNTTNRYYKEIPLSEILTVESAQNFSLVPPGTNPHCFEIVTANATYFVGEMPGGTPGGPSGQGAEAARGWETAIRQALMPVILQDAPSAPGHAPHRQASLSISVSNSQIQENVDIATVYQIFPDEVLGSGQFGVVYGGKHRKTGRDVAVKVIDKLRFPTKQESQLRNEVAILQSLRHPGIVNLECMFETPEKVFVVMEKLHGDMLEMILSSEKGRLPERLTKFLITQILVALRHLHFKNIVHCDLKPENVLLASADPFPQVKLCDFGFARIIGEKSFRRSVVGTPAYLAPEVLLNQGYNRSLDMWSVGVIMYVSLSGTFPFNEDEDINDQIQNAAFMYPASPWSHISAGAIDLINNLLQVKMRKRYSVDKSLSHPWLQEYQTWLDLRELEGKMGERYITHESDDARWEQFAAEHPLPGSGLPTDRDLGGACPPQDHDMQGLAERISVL

Protein kinase C beta type (Homo sapiens), sequence (P05771 2-671 limits assumed): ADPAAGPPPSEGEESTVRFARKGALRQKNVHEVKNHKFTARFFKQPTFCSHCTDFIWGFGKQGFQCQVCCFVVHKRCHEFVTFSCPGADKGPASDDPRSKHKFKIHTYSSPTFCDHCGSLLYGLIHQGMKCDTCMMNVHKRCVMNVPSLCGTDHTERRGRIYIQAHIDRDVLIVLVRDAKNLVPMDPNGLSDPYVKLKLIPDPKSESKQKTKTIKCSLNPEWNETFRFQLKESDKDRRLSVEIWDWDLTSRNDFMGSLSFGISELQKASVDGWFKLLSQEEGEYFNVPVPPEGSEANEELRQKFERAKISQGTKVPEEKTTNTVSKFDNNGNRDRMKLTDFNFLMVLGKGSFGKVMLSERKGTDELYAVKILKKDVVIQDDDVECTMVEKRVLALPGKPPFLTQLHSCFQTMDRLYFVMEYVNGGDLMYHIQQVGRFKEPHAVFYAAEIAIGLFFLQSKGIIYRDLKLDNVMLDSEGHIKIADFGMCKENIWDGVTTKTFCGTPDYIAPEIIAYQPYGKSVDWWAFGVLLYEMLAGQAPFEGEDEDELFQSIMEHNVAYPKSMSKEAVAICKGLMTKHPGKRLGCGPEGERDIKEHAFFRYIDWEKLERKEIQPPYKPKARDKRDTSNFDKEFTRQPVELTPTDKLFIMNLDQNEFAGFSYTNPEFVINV
Protein kinase C theta type (Homo sapiens), sequence (Q04759 whole entry, looked up): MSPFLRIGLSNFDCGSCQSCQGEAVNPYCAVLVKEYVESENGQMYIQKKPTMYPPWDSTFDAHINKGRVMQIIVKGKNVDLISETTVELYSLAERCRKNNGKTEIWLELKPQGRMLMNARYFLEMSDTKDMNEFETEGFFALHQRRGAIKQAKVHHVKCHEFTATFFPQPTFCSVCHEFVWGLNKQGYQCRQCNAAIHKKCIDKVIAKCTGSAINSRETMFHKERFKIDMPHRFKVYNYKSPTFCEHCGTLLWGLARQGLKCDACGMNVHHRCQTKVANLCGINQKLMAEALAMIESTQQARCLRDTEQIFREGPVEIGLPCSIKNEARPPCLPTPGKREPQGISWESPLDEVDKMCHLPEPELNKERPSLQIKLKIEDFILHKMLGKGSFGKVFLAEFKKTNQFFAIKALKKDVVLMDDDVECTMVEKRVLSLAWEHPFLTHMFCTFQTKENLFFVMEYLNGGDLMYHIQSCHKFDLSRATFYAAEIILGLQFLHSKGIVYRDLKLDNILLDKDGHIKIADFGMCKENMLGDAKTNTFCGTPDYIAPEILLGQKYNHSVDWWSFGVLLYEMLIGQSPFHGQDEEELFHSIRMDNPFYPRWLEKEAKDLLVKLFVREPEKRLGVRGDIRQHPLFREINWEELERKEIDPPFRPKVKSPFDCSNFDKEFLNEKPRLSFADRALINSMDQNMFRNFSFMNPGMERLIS

Row | Structure (SMILES) | inhibition [1] [%] | inhibition [2] [%] | inhibition [3] [%] | inhibition [4] [%] | inhibition [5] [%] | inhibition [6] [%] | inhibition [7] [%] | inhibition [8] [%] | inhibition [9] [%] | inhibition [10] [%]
1 | Cc1ccc(O)cc1Nc1ccnc2cc(-c3ccccn3)ccc12 | 4.48 | 2.29 | 4.56 | 2.6 | 1.93 | 1.13 | 1.55 | 5.06 | 28.9 | 6.27
2 | O=C(Nc1n[nH]c2cc(-c3ccc(F)cc3)ccc12)C1CC1 | 5.71 | 2.42 | 3.67 | 3 | 5.04 | 2.1 | 4.04 | 3.02 | 5.62 | 2.7
3 | CCn1c(-c2nonc2N)nc2c(C#CC(C)(C)O)ncc(OC3CCNCC3)c21 | 89.5 | -0.03 | 6.53 | 38 | 81.5 | 19.7 | 61.7 | 4.17 | 13.4 | 3.98
4 | CC(=O)NCc1cccc(C#Cc2cncnc2Nc2ccc(OCc3cccc(F)c3)c(Cl)c2)c1 | 1.3 | 0.84 | 0.45 | 0.15 | -0.29 | 0.7 | 0.37 | 3.28 | 2.11 | 0.45
5 | CS(=O)(=O)CCNCc1ccc(-c2ccc3ncnc(Nc4ccc(OCc5ccccc5)c(C(F)(F)F)c4)c3c2)o1 | 0.29 | 1.93 | 2.76 | 1.99 | 1.95 | 1.11 | 1.5 | 3.89 | 5.55 | 3.28
6 | CNC(=O)c1cc(-c2ccc(F)cc2)cc(-c2ccc(S(=O)(=O)N3CCCC3)cc2)c1N | 2.53 | 1.11 | 1.04 | 0.84 | 1.4 | -0.56 | 1.04 | 3.87 | 4.98 | 2.4
7 | COc1cc(N2CCN(C(C)C)CC2)ccc1Nc1nc(Nc2ccc(F)cc2C(N)=O)c2cc[nH]c2n1 | 15.7 | -0.5 | 0.42 | 2.56 | 4.69 | 1.59 | 5.72 | 61.7 | 84.3 | 59.9
8 | c1ccc(-c2nc3n(c2-c2ccc4c(c2)OCO4)CCC3)nc1 | 2.8 | 2.19 | 3.9 | 1.78 | 3.83 | 1.96 | 4.57 | 1.92 | 5.43 | 1.94
9 | CNC(=O)c1cccc(C#Cc2cncnc2Nc2ccc(OCc3cccc(F)c3)c(Cl)c2)c1 | -1.09 | 0.26 | -0.26 | 0.09 | 1.85 | -3.35 | -0.69 | 0.59 | -0.61 | -0.57
10 | CCNC(=O)O[C@H]1CN[C@H](C#Cc2cc3ncnc(Nc4ccc(OCc5cccc(F)c5)c(Cl)c4)c3s2)C1 | 3.31 | 1.37 | 3.17 | 1.01 | 0.75 | -0.74 | 0.7 | 2.66 | 4.66 | 2.15
11 | COc1cc(Nc2nccc(Nc3ccc4c(C)n[nH]c4c3)n2)cc(OC)c1OC | 5.39 | 1.08 | 3.92 | 1.17 | -0.29 | 2.72 | 6.67 | 2.61 | 2.11 | 1.03
12 | CCn1c(-c2nonc2N)nc2c(C#CC(C)(C)O)nc(OC[C@H](N)c3ccccc3)cc21 | 45.5 | 0.16 | 3.1 | 55.1 | 82.7 | 16.3 | 59.4 | 5.85 | 29.9 | 5.65
13 | Fc1ccc(-c2nn3ccccc3c2-c2ccncc2)cc1 | 2.4 | 0.48 | 3.99 | 0.74 | 2.07 | 1.95 | 10.9 | 1.78 | 6.49 | 1.93
14 | O=S(=O)(CCNCc1ccc(-c2ccc3ncnc(Nc4ccc(OCc5cccc(F)c5)c(Cl)c4)c3c2)o1)c1ccccc1 | 6.38 | 4.15 | 4.31 | 2.33 | 2.85 | 2.03 | 2.6 | 5.17 | 7.32 | 5.52
15 | Nc1ncc(-c2cccc(S(N)(=O)=O)c2)c2scc(-c3ccc(F)c(Cl)c3)c12 | 2.77 | 1.76 | 2.27 | 1.73 | 2.11 | 0.92 | 1.52 | 6.59 | 35 | 8.43
16 | CCn1c(-c2nonc2N)nc2cnc(Oc3cccc(NC(=O)c4ccc(N(C)C)cc4)c3)cc21 | 28.3 | 6.04 | 45 | 5.55 | 32.3 | 4.27 | 21.8 | 1.61 | 4.29 | 1.81
17 | Cc1cccc(Nc2ncc(-c3ccccc3)o2)c1 | 7.25 | 1.43 | 2.2 | 4.9 | 6.83 | 2.39 | 7.38 | 3.07 | 5.44 | 3.21
